{
  "source": "the supplement of paper PMC8728848",
  "experiment_in_all_cases": "glycan array binding signal (z-score within array); higher = stronger binding",
  "conditions_in_all_cases": "glycan notation: IUPAC condensed, linker removed",
  "key": {"[1]": {"target": "Fuc(a1-2)[Gal(a1-3)]Gal(b1-4)Glc", "method_in_brief": "(§1)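 Glycan array binding is given as a within-array Z-score, which can be read as non-binding when negative. The arrays, 3228 of them, came from the Consortium for Functional Glycomics database and were retained only where the protein sequence was available. Z-scores were averaged across arrays of the same protein sequence at different concentrations or buffers and across linkers.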"}, "[2]": {"target": "Fuc(a1-2)[GalNAc(a1-3)]Gal", "method_in_brief": "as §1"}, "[3]": {"target": "Fuc(a1-2)[GalNAc(a1-3)]Gal(b1-4)Glc", "method_in_brief": "as §1"}, "[4]": {"target": "Fuc(a1-2)[GalNAc(a1-3)]Gal(b1-4)GlcNAc", "method_in_brief": "as §1"}, "[5]": {"target": "Fuc(a1-2)[GalNAc(a1-3)]Gal(b1-4)[Fuc(a1-3)]GlcNAc", "method_in_brief": "as §1"}, "[6]": {"target": "Fuc(a1-2)[GalNAc(a1-4)]Gal(b1-4)GlcNAc", "method_in_brief": "as §1"}, "[7]": {"target": "Fuc(a1-3)[Gal(b1-4)]GlcNAc(b1-2)Man(a1-3)[Fuc(a1-3)[Gal(b1-4)]GlcNAc(b1-2)Man(a1-6)]Man(b1-4)GlcNAc(b1-4)GlcNAc", "method_in_brief": "as §1"}, "[8]": {"target": "Fuc(a1-3)[Gal(b1-4)]GlcNAc(b1-4)Gal(b1-4)[Fuc(a1-3)]GlcNAc(b1-4)Gal(b1-4)[Fuc(a1-3)]GlcNAc", "method_in_brief": "as §1"}, "Fuc(b1-3)GlcNAc": {"target": "Fuc(b1-3)GlcNAc", "method_in_brief": "as §1"}, "GlcA(b1-3)Gal": {"target": "GlcA(b1-3)Gal", "method_in_brief": "as §1"}, "GlcNAc(b1-6)GalNAc": {"target": "GlcNAc(b1-6)GalNAc", "method_in_brief": "as §1"}, "GlcNAc3Prop(b1-4)GlcNAc": {"target": "GlcNAc3Prop(b1-4)GlcNAc", "method_in_brief": "as §1"}, "Man(b1-4)GlcNAc": {"target": "Man(b1-4)GlcNAc", "method_in_brief": "as §1"}, "[9]": {"target": "Neu5Ac(a2-3)Gal(b1-4)[Fuc(a1-3)]GlcNAc(b1-3)Gal(b1-4)[Fuc(a1-3)]GlcNAc(b1-3)Gal(b1-4)[Fuc(a1-3)]GlcNAc", "method_in_brief": "as §1"}, "[10]": {"target": "Neu5Ac(a2-8)Neu5Ac(a2-8)Neu5Ac", "method_in_brief": "as §1"}, "Neu5Gc(a2-3)Gal(b1-4)Glc": {"target": "Neu5Gc(a2-3)Gal(b1-4)Glc", "method_in_brief": "as §1"}},
  "note": "The sample as a whole holds a higher share of the strongest signals than the screen did.",
  "data": [
    {"binder": "GH98CBM (Clostridium perfringens) (protein) EVYALEESRDVYLSDLDWLNATHGDDTKSKIVQKNHPFTPGNNNQSTKISLKMEDGSISEFEKGLGTIAGSPSTITYDISGAGVTKFFSYLGIDRSANPINEQYAKVDKIEVVVDGKVIYSTINQFPNGLTYETPAIKVDLNIPENAKRLQLKSYAGEKTWGDEVVYADAKFTAKGDFVN", "values": [
      {"measurement": "glycan array binding signal (z-score)", "setting": "[1]", "result": 2.19},
      {"measurement": "glycan array binding signal (z-score)", "setting": "[2]", "result": 4.81},
      {"measurement": "glycan array binding signal (z-score)", "setting": "[3]", "result": 6.66},
      {"measurement": "glycan array binding signal (z-score)", "setting": "[4]", "result": 8.52},
      {"measurement": "glycan array binding signal (z-score)", "setting": "[5]", "result": 5.47},
      {"measurement": "glycan array binding signal (z-score)", "setting": "[6]", "result": -0.209},
      {"measurement": "glycan array binding signal (z-score)", "setting": "[7]", "result": 0.041},
      {"measurement": "glycan array binding signal (z-score)", "setting": "[8]", "result": -0.235},
      {"measurement": "glycan array binding signal (z-score)", "setting": "Fuc(b1-3)GlcNAc", "result": 0.118},
      {"measurement": "glycan array binding signal (z-score)", "setting": "GlcA(b1-3)Gal", "result": -0.196},
      {"measurement": "glycan array binding signal (z-score)", "setting": "GlcNAc(b1-6)GalNAc", "result": -0.22},
      {"measurement": "glycan array binding signal (z-score)", "setting": "GlcNAc3Prop(b1-4)GlcNAc", "result": -0.189},
      {"measurement": "glycan array binding signal (z-score)", "setting": "Man(b1-4)GlcNAc", "result": -0.183},
      {"measurement": "glycan array binding signal (z-score)", "setting": "[9]", "result": -0.233},
      {"measurement": "glycan array binding signal (z-score)", "setting": "[10]", "result": -0.247},
      {"measurement": "glycan array binding signal (z-score)", "setting": "Neu5Gc(a2-3)Gal(b1-4)Glc", "result": -0.107}
    ]}
  ]
}
